# Screening results (PubChem)
# Only some compounds are listed: those with a hit (about 19% of all), similar ones and a draw of the others.
# HT1080 IDH1KD tx: qHTS for induction of synthetic lethality in tumor cells producing 2HG: qHTS for the HT-1080-IDH1KD cell line; AID 686971, 2013; HT-1080 IDH1 knockdown viability, ATP luminescence, 48 h; Potency, µM (top dose mostly 46.1 µM), inactives show at the top dose activity, negative = toxicity, most hits filed as cytotoxic; 360,000 tested, 2% active;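 note: potency is the fitted concentration of half-maximal effect; 0% = DMSO wells and -100% = cell-free medium wells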
#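 % activity derives from luminescence (CellTiter-Glo), normalised to DMSO and no-cell wells. HT-1080-IDH1KD cells, 750/well, had 48 h compound exposure at 37 °C.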
# ELG1 repair inh: qHTS screen for small molecules that inhibit ELG1-dependent DNA repair in human embryonic kidney (HEK293T) cells expressing luciferase-tagged ELG1; HEK293T ELG1-luciferase reporter, luminescence, 16 h; DNA damage induced by 5-fluorouridine; Potency, µM (series often up to 46.1 µM), for the others: top-dose activity change, negative = inhibition, actives largely listed as inhibitors; 330,000 tested, 2.3% active; AID 504467, 2011; note: potency is the fitted concentration of half-maximal effect; nearly all actives have a fitted effect of over 55% in size
#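 Overnight (16 hr) co-exposure of 2,000 cells/well to 5-fluorouridine and compound at 37 °C preceded detection. Luciferase was quantified via ONE-Glo luminescence; loss of signal denotes inhibition.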
# IL1B secr inh: qHTS for Inhibitors of Inflammasome Signaling: IL-1-beta AlphaLISA Primary Screen; AID 743279, 2014; 360,000 tested, 4.7% active; THP-1 LPS/ATP IL-1B secretion, AlphaLISA, 16 h; hits give low values; activity change, % at 57.5 µM; in the data active = activity change below about -50%; inconclusive = mostly about -30% to -49%
#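 Secreted IL-1B measured by AlphaLISA bead assay after 16 h compound exposure of THP-1 cells; compounds (final up to 57.5 uM) added 1 h before LPS (250 ng/mL) and ATP (1.25 mM) stimulation; lower signal means less secretion.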
# DT40 TDP1 no CPT: qHTS for Inhibitors of human tyrosyl-DNA phosphodiesterase 1 (TDP1): qHTS in cells in absence of CPT; 420,000 tested, 15% active; AID 686978, 2013; DT40 Tdp1-/- hTDP1 cells, no CPT, ATP luminescence, 48 h; Potency, µM (titrated, usually from 46.2 µM), without a hit: top-dose activity change, negative = growth inhibition, usual class: inhibitors; note: potency is the fitted concentration of half-maximal effect; nearly all actives have a fitted effect of over 55% in size
#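 Compound effects on proliferation are scored in DT40 Tdp1-/-;hTDP1 cells in the absence of CPT. ATP levels (CellTiter-Glo luminescence) are recorded after a ≥48 hr, 37 °C incubation.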
# HT1080NT lethal: qHTS for induction of synthetic lethality in tumor cells producing 2HG: qHTS for the HT-1080-NT fibrosarcoma cell line; HT-1080-NT fibrosarcoma viability, CellTiter-Glo ATP luminescence, 48 h; AID 686970, 2013; Potency, µM (top dose mostly 46.1 µM), for inactives: at the highest dose activity, negative = less viability, actives largely listed as cytotoxic; 360,000 tested, 1.6% active;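 note: NT is the 2HG producing partner of a matched IDH1 knockdown line; potency is the fitted concentration of half-maximal effect; 0% = DMSO-treated cells and -100% = media-only wells without cells; nearly all actives have a fitted effect of over 55% in size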
#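 Fibrosarcoma NT cells, 750 per well in 5% FBS RPMI, were exposed to compound for 48 hours. Viability: CellTiter-Glo luminescence.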
# DT40 TDP1 CPT: qHTS for Inhibitors of human tyrosyl-DNA phosphodiesterase 1 (TDP1): qHTS in cells in presence of CPT | chicken DT40 Tdp1-/-;hTDP1 cells + 20 nM CPT, ATP luminescence, 48 h | Potency, µM (series often up to 46.2 µM), for the others: at the top dose activity change, negative = growth inhibition, actives largely listed as inhibitors | 420,000 tested, 12% active; note: potency is the fitted concentration of half-maximal effect; nearly all actives have a fitted effect of over 55% in size
#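 Chicken DT40 Tdp1-/- cells stably complemented with human TDP1 were seeded at 400 cells/well in medium containing 20 nM camptothecin, exposed to pin-transferred compounds, and grown at 37 °C for at least 48 hr. Viability was read as ATP luminescence.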
# Active calls of the source: *; u = inconclusive; x = no result shown; ! = not confirmed by another sample. Unless noted, calls come from the whole dose curve; as a rule, active = well fitted curve in the direction sought with a large enough effect; inconclusive = small, poorly fitted or top-dose-only effect, or another doubt; inactive = no such curve, though single readings can be large; an effect the other way counts as inactive or inconclusive. Unless noted, % is set by controls: 0 for no effect and ±100 for the full control effect.
SMILES,HT1080 IDH1KD tx,ELG1 repair inh,IL1B secr inh,DT40 TDP1 no CPT,HT1080NT lethal,DT40 TDP1 CPT
Cn1c2c(c(=O)[nH]c1=O)C(c1cccc(O)c1)C1=C(N2)c2ccccc2C1=O (configuration not stated),u,u,19,8.2µM*,-21%,7.3µM*
Cn1c(SCC(=O)Nc2ccc3c(c2)OCCO3)nnc1-c1ccncc1,2%,14%,-2,-20%,4%,-3%
COc1ccc(Nc2nc(N3CCCC3)nc(N3CCCC3)n2)c(OC)c1,0%,u,-22,u,1%,u
COC(=O)COc1cccc2c(=O)n(CC(=O)N3CCCCC3)ccc12,12%,-10%,-12,-6%,8%,5%
Cc1ccc(NC(=O)Cn2ccn(Cc3ccc(Cl)cc3)c(=O)c2=O)cc1C,x,x,x,5%,x,-11%
O=C(CN1CCN(c2ccccn2)CC1)Nc1ccc([N+](=O)[O-])cc1C(=O)Nc1ccccc1F,-7%,12µM*,-2,7.3µM*,-8%,23µM*
COc1cc(OC)cc(C2=Cc3ccccc3C(CC(=O)c3ccco3)N2c2ccc(-c3cncnc3)cc2)c1 (configuration not stated),-2%,x,-7,u,-23%,8.2µM*
N#C/C(=C\c1ccc(OCc2cccc(C(=O)O)c2)cc1)C(=O)NCc1ccco1,-3%,u,-5,-7%,-1%,-19%
CC(=O)Nc1cccc(-c2csc(C(C)(NC(C)=O)c3ccccc3)n2)c1 (configuration not stated),0%,x,27,u,5%,26µM*
Cc1csc2ncnc(N3CCN(C(=S)Nc4ccc(F)cc4F)CC3)c12,-10%,u,-13,15µM*,-14%,u
O=C(CSc1nc2ccccc2c(=O)n1CCCN1CCOCC1)Nc1ccc(Br)cc1,13µM*,u,-28,u,u,u
COC(=O)[C@]1(C)CCC[C@@]2(C)C3CC[C@@]4(C)C[C@]3(CCC21)CC(=O)N4 (some centres not stated),10%,4%,11,u,5%,u
CCCCN(CCCNC(=O)CN1C(=O)COc2ccc(S(=O)(=O)N3CCC(C)CC3)cc21)Cc1ccccc1,0%,0%,36,u,4%,u
CC(C)c1c(C(=O)N/N=C/c2ccsc2)nnn1-c1nonc1N,7%,27%,4,-14%,4%,-8%
COc1cccc(NC(=O)Cn2c(=O)n(Cc3nc(-c4ccccc4)no3)c(=O)c3ccccc32)c1,x,x,x,u,x,-24%
Cc1cc(C)cc(Cn2cc(CN3CC(N(C)C)CS3(=O)=O)nn2)c1 (configuration not stated),1%,x,5,-13%,17%,2%
CCC(C)n1c(NC(=O)c2ccccc2)c(C#N)c2nc3ccccc3nc21 (configuration not stated),16µM*,u,-17,13µM*,18µM*,18µM*
CC(C)c1ccc(NC(=O)CN2C(=O)NC(C)(C3CC3)C2=O)cc1 (configuration not stated),-3%,3%,-1,u,1%,-20%
O=C1[C@H](Cc2ccccc2)NC/C=C\C[C@@H](c2ccco2)N1Cc1ccccc1,x,x,x,14µM*,x,u
CN(C(=O)CSc1nc2ccc(NC(=O)COc3ccc(F)cc3)cc2s1)c1ccccc1,x,x,x,4.6µM*,x,5.8µM*
CC(C)C[C@H](NC(=O)N1CCn2c1nc1ccccc12)C(=O)NCC1CCCO1 (some centres not stated),28%,u,-9,29%,25%,-7%
O=C(Cc1ccc([N+](=O)[O-])cc1)N/N=C/c1ccc([N+](=O)[O-])o1,u,u,11,9.2µM*,u,10µM*
COc1cc(C2c3c(-c4ccccc4O)n[nH]c3C(=O)N2Cc2ccncc2)ccc1O (configuration not stated),x,x,x,-7%,x,-6%
